# The supplement of paper PMC12350171
# Structures can show the parent of a compound that is named as a salt. A number with no mark means an inactive call.
# Key:
# Conditions in all cases: 20 µM
# [1] = system: Salmonella enterica typhimurium; assay: growth AUC normalised to DMSO control (fraction of control); higher = less growth inhibition, active = hit call of the paper
# How it was run: (§1)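 Pathogens passaged twice anaerobically were inoculated at a starting OD578 of 0.01 into pre-reduced mGAM plates with drug at 20 μM and 1% DMSO, sealed with breathable membranes. Haemophilus parainfluenzae medium was supplemented with hemin and NAD. OD578 was read hourly for 24 h, with three biological replicates. Growth-curve AUC was computed by the trapezoidal rule up to the exponential-to-stationary transition and normalised to DMSO controls on the same plate.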
# [2] = system: Shigella flexneri; assay: as above
# How it was run: as §1
# [3] = system: Vibrio cholerae; assay: as above
# How it was run: as §1
# [4] = system: Yersinia pseudotuberculosis; assay: as above
# How it was run: as §1
# [5] = system: P. vulgatus RND KO; assay: growth AUC normalised to DMSO control (median) (fraction of control); higher = less growth inhibition, active = hit call of the paper
# How it was run: (§2)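 Each strain went through two overnight passages under anaerobic conditions before growth in mGAM in 96-well plates, starting at OD578 0.01, with each compound from the approved-drug library at 20 μM and 1% DMSO. Inside an anaerobic incubator, OD578 was recorded every hour for 24 h. Growth curves were cut off at entry into stationary phase, and the area under the curve was calculated by the trapezoidal rule and normalised to vehicle wells on the same plate. Reported values are medians of three biological replicates.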
# [6] = system: P. vulgatus WT; assay: as above
# How it was run: as §2
# [7] = system: S. enterica typhimurium WT; assay: as above
# How it was run: as §2
# [8] = system: S. enterica typhimurium tolC KO; assay: as above
# How it was run: as §2
# 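Wherever growth AUC normalised to DMSO control (median) is given: active when median AUC fell below 0.1.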
SMILES,growth AUC normalised to DMSO control [1],growth AUC normalised to DMSO control [2],growth AUC normalised to DMSO control [3],growth AUC normalised to DMSO control [4],growth AUC normalised to DMSO control [5],growth AUC normalised to DMSO control [6],growth AUC normalised to DMSO control [7],growth AUC normalised to DMSO control [8]
C[N+](C)(C)CCCCCC[N+](C)(C)C [Hexamethonium dibromide dihydrate],0.947,0.996,0.971,0.966,0.992,1,0.99,1.02
O=C(O)COC(=O)Cc1ccccc1Nc1c(Cl)cccc1Cl [Aceclofenac],0.995,0.979,0.979,0.999,0.995,0.983,1.01,0.998
CNCC(O)c1ccc(OC(=O)C(C)(C)C)c(OC(=O)C(C)(C)C)c1 (stereo not given) [Dipivefrin hydrochloride],1.01,1.04,1.05,1.01,1.02,1.03,1.02,0.953
CC1Cc2ccccc2N1NC(=O)c1ccc(Cl)c(S(N)(=O)=O)c1 (stereo not given) [Indapamide],1,0.985,1.01,0.992,0.999,1.02,1,0.988
C=CCc1ccccc1OCC(O)CNC(C)C (stereo not given) [Alprenolol hydrochloride],1.01,1.06,1.04,1.01,1.07,1.08,0.995,0.997
CCCN(CCC)S(=O)(=O)c1ccc(C(=O)O)cc1 [Probenecid],1.02,1.03,1.02,1.02,1,1.02,1.02,0.895
CC(=O)Oc1ccccc1C(=O)Oc1ccccc1C(=O)O [Acetylsalicylsalicylic acid],0.997,0.973,0.983,0.932,0.998,1.04,0.999,0.997
Cc1c(Cl)cccc1Nc1ncccc1C(=O)O [Clonixin lysinate],1,0.989,0.94,1,0.979,1,1.02,0.954
"Cc1c(O)c(=O)n(-c2ccccc2)n1C [Antipyrine, 4-hydroxy]",1.01,1.07,1.01,1.03,1.01,1.06,1.01,1
COc1cc2nc(N3CCN(C(=O)C4COc5ccccc5O4)CC3)nc(N)c2cc1OC (stereo not given) [Doxazosin mesylate],0.974,0.985,0.942,0.996,0.949,0.916,0.994,0.952
CCc1cccc2c3c([nH]c12)C(CC)(CC(=O)O)OCC3 (stereo not given) [Etodolac],1.01,1.06,1.06,1.02,0.99,1.01,1.02,1.02
CC(C)(C)NC[C@H](O)COc1nsnc1N1CCOCC1 [Timolol maleate salt],0.981,1.01,1.01,0.987,1.01,1.01,0.999,0.999
C=CCN1CCCC1CNC(=O)c1cc2nn[nH]c2cc1OC (stereo not given) [Alizapride hydrochloride],1,1,1.01,0.996,0.998,1,1.02,1
COc1ccc([C@@H]2Sc3ccccc3N(CCN(C)C)C(=O)[C@@H]2OC(C)=O)cc1 [Diltiazem hydrochloride],0.998,0.969,1,1.01,0.99,1,0.995,0.973
CC(=O)O[C@]1(C(C)=O)CC[C@H]2[C@@H]3C=C(Cl)C4=CC(=O)CC[C@]4(C)[C@H]3CC[C@@]21C [Chlormadinone acetate],0.989,0.993,1,1,0.945,0.977,0.998,0.981
COc1ccc([C@@H]2CC(=O)c3c(O)cc(O[C@@H]4O[C@H](CO[C@@H]5O[C@@H](C)[C@H](O)[C@@H](O)[C@H]5O)[C@@H](O)[C@H](O)[C@H]4O)cc3O2)cc1O [Hesperidin],1.03,1.04,1.07,1.01,1.03,1,1,1.01
CCCC1C(=O)N2C(N(C)C)=Nc3ccc(C)cc3N2C1=O (stereo not given) [Azapropazone],0.983,0.96,0.958,0.964,0.993,1,1,0.995
CCOC(=O)NNc1nncc2ccccc12 [Todralazine hydrochloride],1.01,1.01,0.99,1.01,1.01,0.999,1.01,1.02
CCOC(=O)C1=C[C@]2(CC)CCCN3CCc4c(n1c1ccccc41)[C@@H]32 [Vinpocetine],0.974,1.03,0.904,1.01,1,0.988,1,0.972
COc1cnc(NS(=O)(=O)c2ccc(N)cc2)nc1 [Sulfameter],1,0.986,1.01,1,0.992,1,0.993,0.993
Cc1ccnc(NS(=O)(=O)c2ccc(N)cc2)n1 [Sulfamerazine],0.973,1.03,0.977,1.01,0.988,1.01,0.986,0.998
CC(=O)NC[C@H]1CN(c2ccc(N3CCOCC3)c(F)c2)C(=O)O1 [Linezolid],0.885 (active),0.806 (active),0.0187 (active),0.916,0.00951 (active),0.011 (active),0.918,0.223
CNC(=C[N+](=O)[O-])NCCSCc1ccc(CN(C)C)o1 [Ranitidine hydrochloride],1,1,1.01,1.01,1.01,0.985,1.02,1.01
COC(=O)Nc1nc2cc(C(=O)c3cccs3)ccc2[nH]1 [Nocodazole],1.01,1.02,0.979,1,1.01,1.02,1.01,0.975
O=C(O)CCc1nc(-c2ccccc2)c(-c2ccccc2)o1 [Oxaprozin],1.02,1.02,1.01,0.994,1,1.05,1,1
Cc1ccc2c(c1)c1c3n2CCNC3CCC1 (stereo not given) [Pirlindole mesylate],0.988,0.999,0.993,0.964,1.02,1.03,0.998,0.992
Cc1cc(=O)oc2cc(O)ccc12 [Hymecromone],1.01,1,0.998,0.95,1.03,1.05,0.999,1.02
CC(=O)O[C@]1(C(C)=O)CC[C@H]2[C@@H]3C=C(Cl)C4=CC(=O)[C@@H]5C[C@@H]5[C@]4(C)[C@H]3CC[C@@]21C [Cyproterone acetate],1,1.01,1,0.994,0.896,0.907,1,0.953
NS(=O)(=O)c1cc2c(cc1C(F)(F)F)NCNS2(=O)=O [Hydroflumethiazide],1.01,1.01,0.998,0.998,1.02,0.986,1.01,1.01
CC(=O)c1ccc2c(c1)N(CCCN1CCC(CCO)CC1)c1ccccc1S2 [Piperacetazine],0.971,1.05,1.03,1.01,1.01,1.02,1,0.948
